{"source": "the supplement of paper PMC6992640", "data": [{"test_system": "WHIM2 (cells of a triple-negative basal-like breast cancer xenograft)", "assay": "cell viability of combination (% of vehicle); higher = less cytotoxic", "details": "1 µM; 72 h; partner dose: 10 nM", "description": "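PDX cells were treated for 72 h with each drug at 1 µM plus afatinib (10 nM; 1 µM for WHIM30). Luciferase viability is expressed as percent of vehicle.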", "values": [{"smiles": "COc1ccc(C[C@H](N)C(=O)N[C@@H]2[C@H](O)[C@H](n3cnc4c(N(C)C)ncnc43)O[C@@H]2CO)cc1.Cl.Cl", "note": "[Puromycin dihydrochloride] + CN(C)C/C=C/C(=O)Nc1cc2c(Nc3ccc(F)c(Cl)c3)ncnc2cc1O[C@H]1CCOC1 [Afatinib]", "cell viability of combination": 82.6}, {"smiles": "CCN(CC)CCCC(C)Nc1ccnc2cc(Cl)ccc12.O=P(O)(O)O.O=P(O)(O)O", "note": "(stereo not given) [Chloroquine diphosphate] + CN(C)C/C=C/C(=O)Nc1cc2c(Nc3ccc(F)c(Cl)c3)ncnc2cc1O[C@H]1CCOC1 [Afatinib]", "cell viability of combination": 34.5}, {"smiles": "C=C1C(=CC=C2CCCC3(C)C2CCC3C(C)CCCC(C)C)CC(O)CC1O", "note": "(stereo not given) [Alfacalcidol] + CN(C)C/C=C/C(=O)Nc1cc2c(Nc3ccc(F)c(Cl)c3)ncnc2cc1O[C@H]1CCOC1 [Afatinib]", "cell viability of combination": 34.4}, {"smiles": "Nc1ncn(C2OC(CO)C(O)C2O)c(=O)n1", "note": "(stereo not given) [5-Azacytidine] + CN(C)C/C=C/C(=O)Nc1cc2c(Nc3ccc(F)c(Cl)c3)ncnc2cc1O[C@H]1CCOC1 [Afatinib]", "cell viability of combination": 48.9}, {"smiles": "CN(C)c1ccc(C(=C2C=CC(=[N+](C)C)C=C2)c2ccc(N(C)C)cc2)cc1.[Cl-]", "note": "[Crystal Violet] + CN(C)C/C=C/C(=O)Nc1cc2c(Nc3ccc(F)c(Cl)c3)ncnc2cc1O[C@H]1CCOC1 [Afatinib]", "cell viability of combination": 28.4}, {"smiles": "CCOC(=O)C1=C(COCCN)NC(C)=C(C(=O)OC)C1c1ccccc1Cl", "note": "(stereo not given) [Amlodipine] + CN(C)C/C=C/C(=O)Nc1cc2c(Nc3ccc(F)c(Cl)c3)ncnc2cc1O[C@H]1CCOC1 [Afatinib]", "cell viability of combination": 51.1}, {"smiles": "CN1CCN(c2ccc(C(=O)/N=c3\\[nH][nH]c4ccc(Cc5cc(F)cc(F)c5)cc34)c(NC3CCOCC3)c2)CC1", "note": "[Entrectinib] + CN(C)C/C=C/C(=O)Nc1cc2c(Nc3ccc(F)c(Cl)c3)ncnc2cc1O[C@H]1CCOC1 [Afatinib]", "cell viability of combination": 38.5}, {"smiles": "Nc1ccn(C2OC(CO)C(O)C2O)c(=O)n1", "note": "(stereo not given) [Cytarabine] + CN(C)C/C=C/C(=O)Nc1cc2c(Nc3ccc(F)c(Cl)c3)ncnc2cc1O[C@H]1CCOC1 [Afatinib]", "cell viability of combination": 38.3}, {"smiles": "Cl.Cl.O=C1c2c(O)ccc(O)c2C(=O)c2c(NCCNCCO)ccc(NCCNCCO)c21", "note": "[Mitoxantrone HCl] + CN(C)C/C=C/C(=O)Nc1cc2c(Nc3ccc(F)c(Cl)c3)ncnc2cc1O[C@H]1CCOC1 [Afatinib]", "cell viability of combination": 13.5}, {"smiles": "CC(C)(C)NC(=O)C1CC2CCCCC2CN1CC(O)C(Cc1ccccc1)NC(=O)C(CC(N)=O)NC(=O)c1ccc2ccccc2n1.CS(=O)(=O)O", "note": "(stereo not given) [Saquinavir mesylate] + CN(C)C/C=C/C(=O)Nc1cc2c(Nc3ccc(F)c(Cl)c3)ncnc2cc1O[C@H]1CCOC1 [Afatinib]", "cell viability of combination": 47.9}, {"smiles": "CO[C@H]1C[C@@H]2CC[C@@H](C)[C@@](O)(O2)C(=O)C(=O)N2CCCC[C@H]2C(=O)O[C@H]([C@H](C)C[C@@H]2CC[C@@H](O)[C@H](OC)C2)CC(=O)[C@H](C)/C=C(\\C)[C@@H](O)[C@@H](OC)C(=O)[C@H](C)C[C@H](C)/C=C/C=C/C=C/1C", "note": "[Rapamycin (Sirolimus)] + CN(C)C/C=C/C(=O)Nc1cc2c(Nc3ccc(F)c(Cl)c3)ncnc2cc1O[C@H]1CCOC1 [Afatinib]", "cell viability of combination": 39.3}, {"smiles": "COc1cccc2c1C(=O)c1c(O)c3c(c(O)c1C2=O)C[C@@](O)(C(C)=O)C[C@@H]3O[C@H]1C[C@H](N)[C@H](O)[C@H](C)O1.Cl", "note": "[Daunorubicin HCl] + CN(C)C/C=C/C(=O)Nc1cc2c(Nc3ccc(F)c(Cl)c3)ncnc2cc1O[C@H]1CCOC1 [Afatinib]", "cell viability of combination": 9.65}, {"smiles": "CCCCCCCCCCCCCCCCOP(=O)([O-])OCC[N+](C)(C)C", "note": "[Miltefosine] + CN(C)C/C=C/C(=O)Nc1cc2c(Nc3ccc(F)c(Cl)c3)ncnc2cc1O[C@H]1CCOC1 [Afatinib]", "cell viability of combination": 49.3}, {"smiles": "COC(=O)NC(C(=O)NC(Cc1ccccc1)C(O)CN(Cc1ccc(-c2ccccn2)cc1)NC(=O)C(NC(=O)OC)C(C)(C)C)C(C)(C)C", "note": "(stereo not given) [Atazanavir] + CN(C)C/C=C/C(=O)Nc1cc2c(Nc3ccc(F)c(Cl)c3)ncnc2cc1O[C@H]1CCOC1 [Afatinib]", "cell viability of combination": 54}, {"smiles": "CC1(C)CCC(c2ccc(Cl)cc2)=C(CN2CCN(c3ccc(C(=O)NS(=O)(=O)c4ccc(NC(CCN5CCOCC5)CSc5ccccc5)c(S(=O)(=O)C(F)(F)F)c4)cc3)CC2)C1", "note": "(stereo not given) [ABT-263 (Navitoclax)] + CN(C)C/C=C/C(=O)Nc1cc2c(Nc3ccc(F)c(Cl)c3)ncnc2cc1O[C@H]1CCOC1 [Afatinib]", "cell viability of combination": 29.5}, {"smiles": "CCOC(=O)c1c(CSc2ccccc2)n(C)c2cc(Br)c(O)c(CN(C)C)c12.Cl", "note": "[Arbidol HCl] + CN(C)C/C=C/C(=O)Nc1cc2c(Nc3ccc(F)c(Cl)c3)ncnc2cc1O[C@H]1CCOC1 [Afatinib]", "cell viability of combination": 45.2}, {"smiles": "Cn1cnc2c(F)c(Nc3ccc(Br)cc3F)c(C(=O)NOCCO)cc21", "note": "+ CN(C)C/C=C/C(=O)Nc1cc2c(Nc3ccc(F)c(Cl)c3)ncnc2cc1O[C@H]1CCOC1 [Afatinib]", "cell viability of combination": 34.8}, {"smiles": "C=C1C(=CC=C2CCCC3(C)C2CCC3C(C)C=CC(C)C(C)C)CC(O)CC1O", "note": "(stereo not given) [Doxercalciferol] + CN(C)C/C=C/C(=O)Nc1cc2c(Nc3ccc(F)c(Cl)c3)ncnc2cc1O[C@H]1CCOC1 [Afatinib]", "cell viability of combination": 37.1}, {"smiles": "CCOc1nc2cccc(C(=O)OC(C)OC(=O)OC3CCCCC3)c2n1Cc1ccc(-c2ccccc2-c2nn[nH]n2)cc1", "note": "(stereo not given) [Candesartan Cilexetil] + CN(C)C/C=C/C(=O)Nc1cc2c(Nc3ccc(F)c(Cl)c3)ncnc2cc1O[C@H]1CCOC1 [Afatinib]", "cell viability of combination": 50.8}, {"smiles": "CN1CCC(COc2cnc(-c3cccc(Cn4nc(-c5cccc(C#N)c5)ccc4=O)c3)nc2)CC1", "note": "+ CN(C)C/C=C/C(=O)Nc1cc2c(Nc3ccc(F)c(Cl)c3)ncnc2cc1O[C@H]1CCOC1 [Afatinib]", "cell viability of combination": 51}, {"smiles": "Cl.Cl.Fc1ccc(C(c2ccc(F)cc2)N2CCN(CC=Cc3ccccc3)CC2)cc1", "note": "[Flunarizine 2HCl] + CN(C)C/C=C/C(=O)Nc1cc2c(Nc3ccc(F)c(Cl)c3)ncnc2cc1O[C@H]1CCOC1 [Afatinib]", "cell viability of combination": 50.6}, {"smiles": "CC(C)CC(NC(=O)C(NC(=O)c1cccc(-c2ccccc2)n1)C(C)O)B(O)O", "note": "(stereo not given) + CN(C)C/C=C/C(=O)Nc1cc2c(Nc3ccc(F)c(Cl)c3)ncnc2cc1O[C@H]1CCOC1 [Afatinib]", "cell viability of combination": 97}, {"smiles": "Oc1c(Cl)cc(Cl)c2cccnc12", "note": "[Chloroxine] + CN(C)C/C=C/C(=O)Nc1cc2c(Nc3ccc(F)c(Cl)c3)ncnc2cc1O[C@H]1CCOC1 [Afatinib]", "cell viability of combination": 45.9}, {"smiles": "CNC(=O)c1cc(Oc2ccc(NC(=O)Nc3ccc(Cl)c(C(F)(F)F)c3)c(F)c2)ccn1", "note": "[Regorafenib] + CN(C)C/C=C/C(=O)Nc1cc2c(Nc3ccc(F)c(Cl)c3)ncnc2cc1O[C@H]1CCOC1 [Afatinib]", "cell viability of combination": 44.2}, {"smiles": "CC(C)Nc1cc(-c2c[nH]c(C(=O)NC(CO)c3cccc(Cl)c3)c2)c(Cl)cn1", "note": "(stereo not given) + CN(C)C/C=C/C(=O)Nc1cc2c(Nc3ccc(F)c(Cl)c3)ncnc2cc1O[C@H]1CCOC1 [Afatinib]", "cell viability of combination": 30.3}, {"smiles": "COc1cc2c(Nc3ccc(Br)cc3F)ncnc2cc1OCC1CCN(C)CC1", "note": "[Vandetanib (ZD6474)] + CN(C)C/C=C/C(=O)Nc1cc2c(Nc3ccc(F)c(Cl)c3)ncnc2cc1O[C@H]1CCOC1 [Afatinib]", "cell viability of combination": 24.4}, {"smiles": "O=C(O)CO.[NH2-].[NH2-].[Pt+2]", "note": "[Nedaplatin] + CN(C)C/C=C/C(=O)Nc1cc2c(Nc3ccc(F)c(Cl)c3)ncnc2cc1O[C@H]1CCOC1 [Afatinib]", "cell viability of combination": 48.5}, {"smiles": "CC(CCC(=O)O)C1CCC2C3CCC4CC(O)CCC4(C)C3CCC12C", "note": "(stereo not given) [Lithocholic Acid] + CN(C)C/C=C/C(=O)Nc1cc2c(Nc3ccc(F)c(Cl)c3)ncnc2cc1O[C@H]1CCOC1 [Afatinib]", "cell viability of combination": 40.5}, {"smiles": "CO[C@@]12[C@H](COC(N)=O)C3=C(C(=O)C(C)=C(N)C3=O)N1C[C@@H]1N[C@@H]12", "note": "[Mitomycin C] + CN(C)C/C=C/C(=O)Nc1cc2c(Nc3ccc(F)c(Cl)c3)ncnc2cc1O[C@H]1CCOC1 [Afatinib]", "cell viability of combination": 35.1}, {"smiles": "CC1(C)Cc2c(-c3ccccc3)c(-c3ccc(Cl)cc3)c(CC(=O)O)n2C1", "note": "[Licofelone] + CN(C)C/C=C/C(=O)Nc1cc2c(Nc3ccc(F)c(Cl)c3)ncnc2cc1O[C@H]1CCOC1 [Afatinib]", "cell viability of combination": 46.8}]}]}
